Assay [1] in a line: inhibitors of TNFa-induced NFkB p65 translocation, primary screen, imaging, HUVEC, MLSMR starter and 10KST1 sets (AID 438;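 active means inhibition above 20% together with a positive visual image hit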;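 further: compound added about 3h40 before a 20 min TNFalpha stimulation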;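 on inhibition: signal is the nuclear over cytoplasmic p65 intensity ratio per well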). As to conditions: HUVEC TNFa-induced p65 nuclear translocation; cell count: measured here: nuclei count (cytotoxicity indicator), at 2.08 µM; inhibition: at 2 µM, stronger effect = higher value, 0% TNFa-plus-vehicle, 100% no-TNFa wells.
A short description of assay [2]: reduction of polyQ htt aggregates in cells – imaging, exon1htt(103Q)mCFP cells, high-content imaging, primary screen (AID 483;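 active means visual image review flags a hit and inhibition of aggregation exceeds 20%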;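 further: compound exposure lasted 3 days before fixation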;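 on nuclei count: percent of the per-plate median nuclei count of sample wells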). As to conditions: exon1htt(103Q)mCFP cell line, aggregate imaging, at 2 µM; inhibition of aggregation: stronger effect = higher value; nuclei count: measured here: cell count, toxicity.
Assay [3] can be described thus: endothelial E-selectin expression blockers – imaging, HUVEC, immunofluorescence, MLSMR starter and 10KST1 sets, primary screen (AID 487;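 active means visually confirmed hit in the image check and inhibition above 20%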;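 on inhibition: signal is fraction of cell area covered by stained E-selectin grains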;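 on nuclei count: 100% = median nuclei count of all wells on the same plate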). As to conditions: HUVEC TNFalpha-induced E-selectin immunofluorescence imaging, at 2 µM; inhibition: stronger effect = higher value; nuclei count: measured here: cell number, toxicity.
Assay [4] has as its target Voltage-gated potassium channel subunit beta-2 (Rattus norvegicus) (UniProt P62483). Kind of assay: inhibitors of rat Kvbeta2 reductase activity – biochemical, NADPH fluorescence, primary screen (AID 622;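 active means fluorescence slope higher than the sample average by over 3 SD, cut at about -0.22 in these data, passing the limit was not always enough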;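 further: slope of raw intensity against log time taken from 70 to 1610 s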). To be noted: recombinant KvBeta, 4-cyanobenzaldehyde reduction, at 10 µM, stronger effect = higher value.
Assay [5] has the same target. Put plainly: enhancers of rat Kvbeta2 NADPH turnover – biochemical, NADPH fluorescence, primary screen (AID 623).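 Further: fluorescence intensity change per second fitted from 20 to 320 s.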 As to conditions: Recombinant KvBeta, NADPH fluorescence decrease slope, 10 min; at 10 µM; stronger effect = lower value.
Assay [6] addresses Alpha-2C adrenergic receptor (Homo sapiens) (UniProt P18825). Kind of assay: compounds altering alpha2C-coupled GIRK flux – cell-based, HEK293 alpha2C/GIRK1/2, thallium flux, primary screen (AID 624;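 active means fluorescence slope after compound addition differing from the mean of all screened samples at 99.7% confidence, in either direction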;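 further: slope of fluorescence ratio to pre-addition baseline per second over 15 to 24 s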). As to conditions: thallium flux BTC fluorescence, at 10 µM, actives lie on both sides.
Assay [7] can be described thus: blockers of RIG-like receptor reporter activation – cell-based, Sendai virus stimulus, luciferase, 10K MLSCN set, TLR/RLR signaling modifier project, primary screen (AID 602276;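 active means inhibition at or above 50% at 10 µM; inactive means inhibition below 50%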;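 further: firefly luciferase from ISG56 promoter only with Renilla not read in this screen; 0% = Sendai virus plus DMSO and 100% = medium plus DMSO without virus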). To be noted: HEK293 RL24 IRF3 luciferase reporter, at 10 µM, stronger effect = higher value. In general terms: Reporter assays use an easily measured gene product as a stand-in for the process of interest.

Assay [8] can be described thus: TLR3 IRF3 reporter activation blockers – cell-based, poly I:C stimulus, luciferase, 10K MLSCN set, primary screen (AID 602277;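 active means inhibition of the reporter signal at or above 50%; inactive means inhibition below 50%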). As to conditions: HEK293-TLR3 RL24 IRF3 luciferase reporter, at 10 µM, stronger effect = higher value.

The structures appear in SMILES notation. The source made the active and inactive calls.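 How the source made its calls, unless noted: active means NADPH fluorescence slope more negative than the mean of all samples by about 3 SD, 99.7% confidence; inactive means the rest.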

Chain of Alpha-2C adrenergic receptor (Homo sapiens) (P18825 whole entry, looked up): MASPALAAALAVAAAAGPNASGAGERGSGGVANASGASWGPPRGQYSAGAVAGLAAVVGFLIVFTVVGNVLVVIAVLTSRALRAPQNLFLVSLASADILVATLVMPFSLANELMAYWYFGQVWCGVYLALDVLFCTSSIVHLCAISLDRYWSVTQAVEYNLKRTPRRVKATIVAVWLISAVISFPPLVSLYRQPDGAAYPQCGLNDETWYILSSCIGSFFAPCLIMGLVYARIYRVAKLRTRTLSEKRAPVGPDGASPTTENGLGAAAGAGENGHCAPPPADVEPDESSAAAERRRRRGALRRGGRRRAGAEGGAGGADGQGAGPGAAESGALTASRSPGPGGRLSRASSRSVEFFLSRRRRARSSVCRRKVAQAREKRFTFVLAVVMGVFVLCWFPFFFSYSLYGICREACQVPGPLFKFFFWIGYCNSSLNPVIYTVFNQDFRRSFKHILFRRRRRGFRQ
Chain of Voltage-gated potassium channel subunit beta-2 (Rattus norvegicus) (P62483 whole entry, looked up): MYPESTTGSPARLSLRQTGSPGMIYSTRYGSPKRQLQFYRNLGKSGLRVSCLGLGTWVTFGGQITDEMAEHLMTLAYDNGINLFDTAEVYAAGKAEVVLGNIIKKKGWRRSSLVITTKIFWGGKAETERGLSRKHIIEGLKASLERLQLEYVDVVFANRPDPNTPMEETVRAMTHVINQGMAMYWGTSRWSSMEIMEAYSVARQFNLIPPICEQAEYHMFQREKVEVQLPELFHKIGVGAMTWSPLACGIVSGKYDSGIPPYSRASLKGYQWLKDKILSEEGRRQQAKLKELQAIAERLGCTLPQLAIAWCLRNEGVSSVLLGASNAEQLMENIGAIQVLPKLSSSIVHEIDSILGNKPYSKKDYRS

In the case of `CCOc1ccccc1N1Cc2cc(C)c(C)cc2C1`, the cell count in assay [1] was 576. Also, the inhibition (as a rule, the drop in the measured response relative to a control, in per cent) in assay [1] is 2.9% (inactive); in assay [3], -9% (inactive); in assay [7], -0.273% (inactive); in assay [8], -2.86% (inactive). The inhibition of aggregation in assay [2] was 22.5% (inactive). The nuclei count in assay [2] is 110%; in assay [3], 118%. Also, in assay [4], the fluorescence slope was -0.543 (inactive). In addition, the NADPH fluorescence slope in assay [5] is 1.2e-05 (inactive). Besides, in assay [6], the slope is 0.00798 (inactive).

In the case of `CCOC(=O)c1ccc(N2C(=O)CC(N3CCN(C/C=C/c4ccccc4)CC3)C2=O)cc1` (stereo not drawn), in assay [1], the cell count was found to be 375. The inhibition in assay [1] was -4.9% (inactive); in assay [3], -52.6% (inactive); in assay [7] it was 9.04% (inactive); in assay [8], 16.7% (inactive). In addition, the inhibition of aggregation in assay [2] is -10.3% (inactive). Further, the results for the nuclei count in assay [2] and in assay [3] were 103% and 125%, respectively. Also, the fluorescence slope in assay [4] was -0.39 (inactive). Moreover, the NADPH fluorescence slope in assay [5] was 1.2e-05 (inactive). In addition, the slope in assay [6] was 0.008 (inactive).

As for `CCCc1cc(C(=O)Nc2ccccc2SC)no1`, the cell count in assay [1] came to 849. Moreover, the inhibition in assay [1] was 5.8% (inactive); in assay [3], -35.7% (inactive); in assay [7], -22% (inactive); in assay [8], -51.6% (inactive). Moreover, the inhibition of aggregation in assay [2] is -12.6% (inactive). Moreover, the nuclei count amounted to 108% in assay [2] and 121% in assay [3]. Moreover, in assay [4], the fluorescence slope is -0.597 (inactive). The NADPH fluorescence slope in assay [5] was -2.4e-05 (inactive). Also, the slope in assay [6] is 0.00474 (inactive).

As for `Cc1cc(=O)n2nc(N3CCCC(C(=O)N4CCc5ccccc54)C3)sc2n1` (stereo not drawn), the cell count in assay [1] is 487. For the same molecule, the inhibition is -7.5% (inactive) in assay [1], -54.6% (inactive) in assay [3], 18.4% (inactive) in assay [7] and 37.1% (inactive) in assay [8]. Moreover, in assay [2], the inhibition of aggregation was -1.6% (inactive). The results for the nuclei count in assay [2] and in assay [3] were 97% and 103%, respectively. In addition, the fluorescence slope in assay [4] was -0.324 (inactive). The NADPH fluorescence slope in assay [5] is -6.9e-05 (inactive). In addition, the slope in assay [6] was 0.00401 (inactive).

On to `COC(=O)CSc1nc2nc(C)cc(C)n2n1`, for which the cell count in assay [1] amounted to 722. For the same molecule, the inhibition was -4.5% (inactive) in assay [1], -33.5% (inactive) in assay [3], 11.7% (inactive) in assay [7] and 28.1% (inactive) in assay [8]. Besides, the inhibition of aggregation in assay [2] is 0.1% (inactive). Further, the nuclei count in assay [2] came out at 98.6%; in assay [3] it was 108%. In assay [4], the fluorescence slope is -0.552 (inactive). Besides, the NADPH fluorescence slope in assay [5] is -1.8e-05 (inactive). Also, in assay [6], the slope is 0.00719 (inactive).

With `O=C(Nc1ccccc1)N1CCC(c2ccccc2)C1` (stereo not drawn), in assay [1], the cell count turned out to be 331. Also, the inhibition is 23.5% (inactive) in assay [1], 13.1% (inactive) in assay [3], -49.3% (inactive) in assay [7] and -82.3% (inactive) in assay [8]. Further, the inhibition of aggregation in assay [2] was 3% (inactive). Further, the nuclei count in assay [2] stood at 101%; in assay [3], 103%. The fluorescence slope in assay [4] is -0.481 (inactive). Further, the NADPH fluorescence slope in assay [5] is -9.5e-06 (inactive). In addition, the slope in assay [6] was 0.00694 (inactive).

On to `CC(C)CCNC(=O)Cn1c(NCCC(C)C)nc2c1c(=O)n(C)c(=O)n2C`, for which, in assay [1], the cell count is 544. Further, the inhibition in assay [1] is -8.3% (inactive); in assay [3], -11.6% (inactive); in assay [7] it was 3.06% (inactive); in assay [8] it was 33.2% (inactive). Further, the inhibition of aggregation in assay [2] is 28.1% (inactive). Further, the nuclei count was found to be 80.1% in assay [2] and 102% in assay [3]. Moreover, the fluorescence slope in assay [4] was -0.623 (inactive). Also, the NADPH fluorescence slope in assay [5] was 8.9e-06 (inactive). Moreover, the slope in assay [6] was 0.0069 (inactive).

As to `CCOC(=O)c1ccc(Oc2cc(C)nc(SC)n2)cc1`, the cell count in assay [1] is 484. Moreover, the inhibition in assay [1] was 10.1% (inactive); in assay [3], -192% (inactive); in assay [7] it was 15.8% (inactive); in assay [8], 19.9% (inactive). Moreover, in assay [2], the inhibition of aggregation was 13.3% (inactive). Moreover, the nuclei count in assay [2] was 117%; in assay [3], 134%. For the same molecule, the fluorescence slope in assay [4] is -0.47 (inactive). Moreover, in assay [5], the NADPH fluorescence slope is -9.6e-06 (inactive). For the same molecule, the slope in assay [6] is 0.00614 (inactive).

In the case of `O=C(CSc1nc2ccsc2c(=O)n1NC(=O)c1ccccc1)Nc1nccs1`, in assay [1], the cell count is 414. Further, the inhibition is 3.2% (inactive) in assay [1], -134% (inactive) in assay [3], -7.17% (inactive) in assay [7] and 0.179% (inactive) in assay [8]. The inhibition of aggregation in assay [2] was 4% (inactive). The nuclei count in assay [2] was found to be 98.2%; in assay [3], 101%. The fluorescence slope in assay [4] is -0.342 (inactive). The NADPH fluorescence slope in assay [5] was -7e-06 (inactive). Also, the slope in assay [6] is 0.00492 (inactive).

On to `CCOC(=O)Cc1nnc2c(Nc3ccc(C)cc3)nc3nonc3n12`, for which the cell count in assay [1] turned out to be 352. Moreover, the inhibition is 1% (inactive) in assay [1], 6.7% (inactive) in assay [3], 23.5% (inactive) in assay [7] and 34.9% (inactive) in assay [8]. The inhibition of aggregation in assay [2] is 15% (inactive). For the same molecule, the nuclei count in assay [2] is 87.3%; in assay [3], 83%. Moreover, the fluorescence slope in assay [4] was -0.612 (inactive). In addition, the NADPH fluorescence slope in assay [5] was -1.4e-05 (inactive). Besides, in assay [6], the slope is 0.00447 (inactive).

Regarding `COc1ccc(OC)c(-c2nc3c(C)n[nH]c(=O)c3[nH]2)c1`, in assay [1], the cell count stood at 536. The inhibition in assay [1] was 10.3% (inactive); in assay [3], 9.1% (inactive); in assay [7] it was 8.37% (inactive); in assay [8] it was 20.2% (inactive). The inhibition of aggregation in assay [2] was 13% (inactive). For the same molecule, the nuclei count in assay [2] was 18.1%; in assay [3], 118%. In assay [4], the fluorescence slope is -0.423 (inactive). The NADPH fluorescence slope in assay [5] is -6.2e-05 (inactive). Also, the slope in assay [6] was 0.00496 (inactive).

`COc1ccc(N(CC(=O)Nc2cc(C)ccc2C)S(=O)(=O)c2c(C)nn(C)c2C)cc1`: in assay [1], the cell count was 499. For the same molecule, the inhibition in assay [1] was -2.3% (inactive); in assay [3] it was -8.4% (inactive); in assay [7] it was -2.9% (inactive); in assay [8] it was 21.3% (inactive). Also, in assay [2], the inhibition of aggregation is 30.5% (inactive). Besides, the nuclei count in assay [2] came out at 65.3%; in assay [3] it was 101%. Further, the fluorescence slope in assay [4] is -0.603 (inactive). The NADPH fluorescence slope in assay [5] is -2.9e-05 (inactive). Also, the slope in assay [6] was 0.0057 (inactive).

Consider `COC(=O)Cc1c(C)c2ccc(OCC(=O)N3CCOCC3)cc2oc1=O`, for which the cell count in assay [1] is 439. Further, the inhibition in assay [1] is 15.7% (inactive); in assay [3], -28.7% (inactive); in assay [7] it was 17.8% (inactive); in assay [8] it was 13.9% (inactive). Further, the inhibition of aggregation in assay [2] is 7.7% (inactive). The nuclei count in assay [2] is 113%; in assay [3] it was 74.6%. Moreover, the fluorescence slope in assay [4] was -0.363 (inactive). Moreover, the NADPH fluorescence slope in assay [5] is -1.5e-05 (inactive). The slope in assay [6] was 0.00545 (inactive).

These data come from PubChem BioAssay.
